According to PubChem BioAssay (NCATS):
Unmarked numbers belong to inactive results. Records with an inconclusive call do not appear. Where a call stands in place of a potency, no number is given. Calls of active or inactive are those of the source. Unless noted, calls come from the whole dose curve; as a rule, active = well fitted curve in the direction sought with a large enough effect; inconclusive = small, poorly fitted or top-dose-only effect, or another doubt; inactive = no such curve, though single readings can be large; an effect the other way counts as inactive or inconclusive.

How the values were obtained:
[1] = qHTS to identify inhibitors of the type 1 interferon - major histocompatibility complex class I in skeletal muscle: primary screen against the NCATS LOPAC collection (AID 1347405);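 note: lytic HiBiT luminescence reporting HLA-B protein level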
Method in brief: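 After 24 h at 37 C with compounds (7-point, 1:4.3 dilutions, 46 uM top final) plus 4 ng/ml IFN-beta, luminescence from lytic HiBiT detection was measured. HLA-B*08:01 in C25cl48 myoblasts carried an endogenous C-terminal HiBiT tag; medium lacked dexamethasone.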

[2] = qHTS to identify inhibitors of the type 1 interferon - major histocompatibility complex class I in skeletal muscle: primary screen against the NCATS Pharmaceutical Collection (AID 1347407);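 note: luminescence of HiBiT knocked into endogenous HLA-B as interferon-induced MHC class I level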
Method in brief: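 Immortalized human myoblasts (C25cl48) with HiBiT knocked into endogenous HLA-B*08:01 were stimulated with 4 ng/ml IFN-beta and treated with compounds (8-point, 1:5, top 46 uM final) for 24 h at 37 C; HiBiT lytic luminescence read.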

[3] = target: Protein phosphatase 1D (Homo sapiens) (UniProt O15297); test: RapidFire Mass Spectrometry qHTS Assay for Modulators of WT P53-Induced Phosphatase 1 (WIP1) (AID 1347424);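 note: amount of dephosphorylated VEPPL-S-QETFS peptide product formed by WIP1; series mostly up to about 63 µM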
Chain of Protein phosphatase 1D (Homo sapiens) (O15297 whole entry, looked up): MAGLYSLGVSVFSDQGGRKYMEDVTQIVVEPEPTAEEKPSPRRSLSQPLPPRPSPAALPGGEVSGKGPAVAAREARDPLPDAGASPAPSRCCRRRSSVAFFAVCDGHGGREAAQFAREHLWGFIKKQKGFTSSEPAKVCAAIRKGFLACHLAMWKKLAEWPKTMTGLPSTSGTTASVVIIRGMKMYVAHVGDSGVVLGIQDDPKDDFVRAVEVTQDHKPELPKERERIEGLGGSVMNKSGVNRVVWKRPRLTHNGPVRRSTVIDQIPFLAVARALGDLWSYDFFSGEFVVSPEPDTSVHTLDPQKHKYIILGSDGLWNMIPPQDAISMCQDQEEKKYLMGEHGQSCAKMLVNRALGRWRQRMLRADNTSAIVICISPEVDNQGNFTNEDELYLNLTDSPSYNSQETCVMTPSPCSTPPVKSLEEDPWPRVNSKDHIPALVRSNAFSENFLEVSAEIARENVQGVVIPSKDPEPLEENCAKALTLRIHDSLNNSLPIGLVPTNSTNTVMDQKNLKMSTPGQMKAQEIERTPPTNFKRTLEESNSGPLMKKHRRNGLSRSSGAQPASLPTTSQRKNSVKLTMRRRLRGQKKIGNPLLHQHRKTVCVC
Method in brief: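 RapidFire mass spectrometry measured dephosphorylated peptide after 5 min room-temperature reaction of 2 uM VEPPL-pS-QETFS with 10 nM WIP1 (50 mM Tris-HCl pH 7.5, 30 mM MgCl2, 0.1 mM EGTA, BSA), following 1 hr compound preincubation; 1 uM isotope-labelled product standard.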

[4] = target: Protein phosphatase 1D (Homo sapiens) (UniProt O15297); test: Rhodamine-PBP qHTS Assay for Modulators of WT P53-Induced Phosphatase 1 (WIP1) (AID 1347425)
Method in brief: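 The read-out is the change in Rhodamine-PBP fluorescence (f1 - f0, ex 525/em 598 nm) as Pi is released, read each minute for 11 min. Final reaction: 5 nM WIP1, 10 uM phosphopeptide VEPPL-pS-QETFS, 10 uM Rh-PBP, 50 mM Tris-HCl pH 7.5, 30 mM MgCl2. Compound was preincubated with enzyme for 1 hour at room temperature.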

[5] = Validation qHTS assay for inhibitors of Activation Induced Cytidine Deaminase (AID): UDG Counterscreen signal (AID 1347427)
Method in brief: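 Fluorescence at 560 nm excitation, 665 nm emission reports UDG signal after 250 mM NaOH (2x) addition and 30 min. Enzymes (AID 1 uM, UDG 2 U/mL, at 4/3x) preincubated 10 min with compound, then 4 h with 4x 250 nM DJC20/DJC23 substrate at room temperature.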

[6] = Primary qHTS for inhibitors of La Crosse Virus (LACV) - induced cell death in SH-SY5Y cells (AID 1508616);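 note: top concentration of the series differs between compounds; higher means more rescue of cells from virus-induced death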
Method in brief: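 Rescue of virus-induced death was read as ATPLite luminescence after 6 days at 37C, scaled between DMSO wells with LACV and without virus. Cells were SH-SY5Y, 6000/well, infected at 0.01 MOI after compound addition.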

[7] = target: Calcium and integrin-binding protein 1 (Homo sapiens) (UniProt Q99828); test: Validation qHTS for Identification of Calcium Integrin Binding protein 1 (CIB1) Competitor (AID 1508618)
Chain of Calcium and integrin-binding protein 1 (Homo sapiens) (Q99828 whole entry, looked up): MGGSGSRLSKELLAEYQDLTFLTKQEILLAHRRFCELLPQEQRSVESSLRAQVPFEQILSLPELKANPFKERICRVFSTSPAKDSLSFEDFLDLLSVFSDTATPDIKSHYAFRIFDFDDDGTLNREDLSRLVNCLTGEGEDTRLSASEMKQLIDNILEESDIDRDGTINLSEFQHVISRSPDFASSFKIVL
Method in brief: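 CIB1-GST (1 uM final) incubated 15 min at room temperature with compounds (up to 114 uM), then FITC-labelled alphaIIb peptide (100 nM) added. FP read (Ex 480/Em 540) after 15 min, pH 7.4 buffer containing 5 mM CaCl2.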

[8] = target: Calcium and integrin-binding protein 1 (Homo sapiens) (UniProt Q99828); test: Primary qHTS for Identification of Calcium Integrin Binding Protein 1 (CIB1) Competitor (AID 1508620);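 note: GST tagged CIB1 binding a fluorescein labelled alphaIIb integrin peptide tracer; top concentration of the series differs between compounds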
Method in brief: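 CIB1-GST (1 uM final) and compound incubated 15 min at room temperature before adding FITC-alphaIIb peptide tracer (100 nM final). Competition for binding read by fluorescence polarization (ex 480, em 540) after another 15 min at room temperature.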

[9] = Primary qHTS for small molecule stabilizers of the endoplasmic reticulum resident proteome: Secreted ER Calcium Modulated Protein (SERCaMP) assay (AID 1508630)
Method in brief: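 The SH-SY5Y reporter protocol was run at 3 concentrations up to 38.3 uM (primary) or 11 concentrations (follow-up): 16 h compound, 100 nM thapsigargin for 4 h, then extracellular luciferase luminescence.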

[10] = A High-Content qHTS Against Drug Library for the Identification of Small Molecules that Inhibit DYT1 Early Onset Primary Dystonia-Associated Cell Pathology (AID 1645839; calls by dose curve; note: series mostly up to about 46 µM)
Method in brief: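 High-content imaging quantified EGFP-TorsinA mislocalization in HEK293-derived cells inducibly expressing DYT1 mutant torsinA, after 48 h exposure to compound given together with tetracycline induction. Cell count served as a toxicity channel alongside %pathology.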

Papain (Carica papaya) = Papain (Carica papaya) (UniProt P00784); test: Primary qHTS assay for inhibitors of the protease papain (AID 1645873);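 note: papain turnover of Z-FR-AMC read as the AMC fluorescence gain over 10 min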; note: potency is the fitted concentration of half-maximal effect
Chain of Papain (Carica papaya) (P00784 whole entry, looked up): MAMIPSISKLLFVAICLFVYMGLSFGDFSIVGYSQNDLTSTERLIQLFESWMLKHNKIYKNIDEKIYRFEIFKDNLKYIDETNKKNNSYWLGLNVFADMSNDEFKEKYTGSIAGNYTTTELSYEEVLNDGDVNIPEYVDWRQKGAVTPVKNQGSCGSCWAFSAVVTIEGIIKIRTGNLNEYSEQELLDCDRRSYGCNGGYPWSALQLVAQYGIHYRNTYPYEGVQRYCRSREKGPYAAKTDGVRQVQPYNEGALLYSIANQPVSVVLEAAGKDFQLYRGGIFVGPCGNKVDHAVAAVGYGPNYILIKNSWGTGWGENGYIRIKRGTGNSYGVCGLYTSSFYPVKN

[11] = target: Single-stranded DNA cytosine deaminase (Homo sapiens) (UniProt Q9GZX7); test: Validation qHTS assay for inhibitors of Activation Induced Cytidine Deaminase (AID): AID signal (AID 1347429)
Chain of Single-stranded DNA cytosine deaminase (Homo sapiens) (Q9GZX7 whole entry, looked up): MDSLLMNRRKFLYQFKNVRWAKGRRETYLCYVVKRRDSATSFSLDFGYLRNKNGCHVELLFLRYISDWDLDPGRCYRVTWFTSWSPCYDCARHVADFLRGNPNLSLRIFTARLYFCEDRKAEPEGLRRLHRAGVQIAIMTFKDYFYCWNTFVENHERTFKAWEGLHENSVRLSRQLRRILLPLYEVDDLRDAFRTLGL
Method in brief: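 Compounds (final up to 114 uM) preincubated with AID plus UDG; 250 nM DJC20/DJC23 substrate mix (4x stock) added, 4 hr at room temperature, then NaOH, 30 min. Read 1 fluorescence at 540 nm excitation, 590 nm emission.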

[12] = target: Cytochrome P450 2D6 (Homo sapiens) (UniProt P10635); test: Cytochrome P450 family 2 subfamily D member 6 (CYP2D6) small molecule antagonists: luciferase biochemical (cell-free) qHTS assay (AID 1645840; active = well fitted curve in the direction sought with a large enough effect in the repeat runs; an effect the other way counts as inactive or inconclusive; note: nearly all actives have a fitted effect of over 55% in size; note: potency is the fitted concentration of half-maximal effect)
Chain of Cytochrome P450 2D6 (Homo sapiens) (P10635 whole entry, looked up): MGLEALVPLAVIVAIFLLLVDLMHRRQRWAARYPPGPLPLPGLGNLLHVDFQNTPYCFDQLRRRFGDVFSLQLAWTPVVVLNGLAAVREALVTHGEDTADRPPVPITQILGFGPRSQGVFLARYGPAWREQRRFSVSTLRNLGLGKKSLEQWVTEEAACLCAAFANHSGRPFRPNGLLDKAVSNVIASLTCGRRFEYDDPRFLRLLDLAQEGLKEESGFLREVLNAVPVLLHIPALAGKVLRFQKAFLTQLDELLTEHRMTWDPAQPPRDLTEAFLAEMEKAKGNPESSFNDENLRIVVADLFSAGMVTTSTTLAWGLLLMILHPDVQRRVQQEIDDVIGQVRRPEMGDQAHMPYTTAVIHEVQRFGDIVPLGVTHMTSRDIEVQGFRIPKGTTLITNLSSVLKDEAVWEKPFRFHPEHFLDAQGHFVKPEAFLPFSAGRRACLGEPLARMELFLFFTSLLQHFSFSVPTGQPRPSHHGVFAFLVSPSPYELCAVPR
Method in brief: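 P450-Glo CYP2D6 system: proluciferin substrate converted by enzyme to luciferin, read by luminescence proportional to activity. Enzyme-substrate mix with compound 10 min at room temperature, then NADPH regeneration 1 h before detection reagent.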

[13] = target: Cytochrome P450 2C9 (Homo sapiens) (UniProt P11712); test: Cytochrome P450 family 2 subfamily C member 9 (CYP2C9) small molecule antagonists: luciferase biochemical (cell-free) qHTS assay (AID 1645842; active = well fitted curve in the direction sought with a large enough effect in the repeat runs; an effect the other way counts as inactive or inconclusive; note: nearly all actives have a fitted effect of over 55% in size; note: potency is the fitted concentration of half-maximal effect)
Chain of Cytochrome P450 2C9 (Homo sapiens) (P11712 whole entry, looked up): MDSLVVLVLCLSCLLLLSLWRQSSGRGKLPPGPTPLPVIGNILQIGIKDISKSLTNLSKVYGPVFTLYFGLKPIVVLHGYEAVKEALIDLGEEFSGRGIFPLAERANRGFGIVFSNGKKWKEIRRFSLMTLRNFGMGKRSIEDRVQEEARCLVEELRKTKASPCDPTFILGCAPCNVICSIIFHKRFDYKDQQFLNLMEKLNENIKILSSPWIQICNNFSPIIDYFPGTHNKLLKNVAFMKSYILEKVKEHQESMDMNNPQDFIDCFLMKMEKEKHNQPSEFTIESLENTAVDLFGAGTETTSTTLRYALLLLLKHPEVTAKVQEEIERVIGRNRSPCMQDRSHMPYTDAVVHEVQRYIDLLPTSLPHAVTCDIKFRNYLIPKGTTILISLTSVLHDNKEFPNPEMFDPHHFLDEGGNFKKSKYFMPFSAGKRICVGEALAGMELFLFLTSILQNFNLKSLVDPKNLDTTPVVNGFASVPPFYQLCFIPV
Method in brief: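 P450-Glo CYP2C9 system: proluciferin substrate with enzyme in mix containing 0.4% BSA, 10 min at room temperature, then NADPH regeneration solution added and incubated 1 h at 37C. Detection reagent stopped reaction; luminescence read after 20 min as RLU.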

[14] = qHTS for inhibitors of adenylyl cyclases using a fission yeast platform: a pilot screen against the NCATS LOPAC library (AID 1347410)
Method in brief: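 S. pombe CHP2027 (AC9-GNAS-PDE4D2) carrying a PKA-repressed fbp1-GFP reporter was exposed to LOPAC compounds (final up to 57 µM) for 18 h at 30C in the dark, in EMM with histidine, lysine and uracil; GFP gain-of-signal read by laser scanning cytometry.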

[15] = Counterscreen qHTS for small molecule stabilizers of the endoplasmic reticulum resident proteome: GLuc-NoTag assay (AID 1508627);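 note: SH-SY5Y cells given compound then 100 nM thapsigargin to empty ER calcium; series mostly up to about 76 µM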
Method in brief: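 Counterscreen line: SH-SY5Y-GLuc-NoTag cells, treated with compound 19 hr before a 4 hr, 100 nM thapsigargin calcium depletion. Secreted Gaussia luciferase in the medium was measured by luminescence after coelenterazine was added (0.07x final), with cells unlysed.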

## Nc1nc(N)c2nc(-c3ccccc3)c(N)nc2n1
[1]
  Potency: inactive
[2]
  Potency: inactive
[3]
  Potency: inactive
[4]
  outcome: inactive
[5]
  outcome: inactive
[6]
  Potency: inactive
[7]
  outcome: inactive
[8]
  Potency: inactive
[9]
  Potency: inactive
[10]
  Potency: inactive
Papain (Carica papaya)
  Potency: 1120 nM (active)

## Cc1cccc(C)c1NC(=O)C(C)N (stereo unspecified)
[1]
  Potency: inactive
[2]
  Potency: inactive
[3]
  Potency: inactive
[4]
  outcome: inactive
[5]
  outcome: inactive
[11]
  Potency: inactive
[6]
  Potency: inactive
[7]
  outcome: inactive
[8]
  Potency: inactive
[9]
  Potency: inactive
[10]
  Potency: inactive
[12]
  Potency: inactive
[13]
  Potency: inactive
Papain (Carica papaya)
  Potency: inactive

## CCCN1C[C@H](CSC)C[C@@H]2c3cccc4[nH]cc(c34)C[C@H]21
[1]
  Potency: inactive
[2]
  Potency: inactive
[14]
  outcome: inactive
[4]
  outcome: inactive
[5]
  outcome: inactive
[6]
  Potency: inactive
[8]
  Potency: inactive
[9]
  Potency: inactive
[10]
  Potency: inactive
[12]
  Potency: 55 nM (active)
[13]
  Potency: inactive
Papain (Carica papaya)
  Potency: inactive

## CC(=O)Oc1cc(C(C)C)c(OCCN(C)C)cc1C
[1]
  Potency: inactive
[2]
  Potency: inactive
[14]
  outcome: inactive
[4]
  outcome: inactive
[5]
  outcome: inactive
[11]
  Potency: inactive
[6]
  Potency: inactive
[10]
  Potency: inactive
[12]
  Potency: 8710 nM (active)
[13]
  Potency: inactive
Papain (Carica papaya)
  Potency: inactive

## CC(=O)OC(C)C[N+](C)(C)C (stereo unspecified)
[1]
  Potency: inactive
[2]
  Potency: inactive
[3]
  Potency: inactive
[4]
  outcome: inactive
[5]
  outcome: inactive
[11]
  Potency: inactive
[6]
  Potency: inactive
[7]
  outcome: inactive
[8]
  Potency: inactive
[9]
  Potency: inactive
[13]
  Potency: inactive
Papain (Carica papaya)
  Potency: inactive

## O=C(O)CP(=O)(O)O
[1]
  Potency: inactive
[2]
  Potency: inactive
[14]
  outcome: inactive
[4]
  outcome: inactive
[5]
  outcome: inactive
[6]
  Potency: inactive
[7]
  outcome: inactive
[8]
  Potency: inactive
[12]
  Potency: inactive
[13]
  Potency: inactive
Papain (Carica papaya)
  Potency: inactive

## COc1cc(Cc2cnc(N)nc2N)cc(OC)c1OC
[1]
  Potency: inactive
[2]
  Potency: inactive
[14]
  outcome: inactive
[4]
  outcome: inactive
[5]
  outcome: inactive
[6]
  Potency: inactive
[7]
  outcome: inactive
[8]
  Potency: inactive
[12]
  Potency: inactive
[13]
  Potency: inactive

## CCCCNc1c(C(=O)OCC)c(C)nc2c1cnn2CC
[1]
  Potency: inactive
[2]
  Potency: inactive
[14]
  outcome: inactive
[4]
  outcome: inactive
[5]
  outcome: inactive
[11]
  Potency: inactive
[6]
  Potency: inactive
[7]
  outcome: inactive
[8]
  Potency: inactive
[13]
  Potency: 17400 nM (active)
Papain (Carica papaya)
  Potency: inactive

## CN=C(NC#N)NCCSCc1nc[nH]c1C
[1]
  Potency: inactive
[2]
  Potency: inactive
[3]
  Potency: inactive
[4]
  outcome: inactive
[5]
  outcome: inactive
[6]
  Potency: inactive
[7]
  outcome: inactive
[8]
  Potency: inactive
[9]
  Potency: inactive
[10]
  Potency: inactive
[13]
  Potency: 13800 nM (active)
Papain (Carica papaya)
  Potency: inactive

## CCCN(CCC)CCc1cccc2c1CC(=O)N2
[1]
  Potency: inactive
[2]
  Potency: inactive
[3]
  Potency: inactive
[4]
  outcome: inactive
[5]
  outcome: inactive
[11]
  Potency: inactive
[6]
  Potency: inactive
[7]
  outcome: inactive
[8]
  Potency: inactive
[9]
  Potency: inactive
[12]
  Potency: 2750 nM (active)
[13]
  Potency: inactive
Papain (Carica papaya)
  Potency: inactive

## CCCNC(C)C(=O)Nc1ccccc1C (stereo unspecified)
[1]
  Potency: inactive
[2]
  Potency: inactive
[14]
  outcome: inactive
[4]
  outcome: inactive
[5]
  outcome: inactive
[11]
  Potency: inactive
[6]
  Potency: inactive
[7]
  outcome: inactive
[8]
  Potency: inactive
[9]
  Potency: inactive
[13]
  Potency: inactive
Papain (Carica papaya)
  Potency: inactive

## CCN(CC)CCCN(c1ccccc1)C1Cc2ccccc2C1
[1]
  Potency: inactive
[2]
  Potency: inactive
[3]
  Potency: inactive
[4]
  outcome: inactive
[5]
  outcome: inactive
[11]
  Potency: inactive
[6]
  Potency: inactive
[7]
  outcome: inactive
[15]
  Potency: inactive
[12]
  Potency: 38.9 nM (active)
[13]
  Potency: inactive
Papain (Carica papaya)
  Potency: inactive
